This is a sample that favours compounds with a hit; in the whole collection about 7.4% have one here.
NPC1 prom act: qHTS Assay for NPC1 Promoter Activators; Potency, µM (top dose mostly 9.22 µM), for the others: top-dose activation, actives largely listed as activators; 2.4% of 320,000 active; Huh7 NPC1 promoter luciferase reporter, 24 h; further: % of control where 0% means no effect; nearly all actives have a fitted effect of over 60% in size
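Readout is luciferase luminescence, reflecting NPC1 promoter activation in stably transfected Huh7 cells after 24 h compound exposure at 37 °C in reduced-serum medium with 10% FBS.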
FLuc counter: qHTS profiling assay for firefly luciferase inhibitor/activator using purifed enzyme and Km concentrations of substrates (counterscreen for miR-21 project) | purified FLuc, Km substrates, luminescence inhibition | Potency, µM (highest dose often 57.5 µM), inactives show top-dose activity change, negative = inhibition, most hits filed as inhibitors | 6.9% of 360,000 active;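 further: plate controls were vehicle for no effect and reference inhibitor for full effect; nearly all actives have a fitted effect of over 55% in size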
Target sequence (P08659 whole entry, looked up): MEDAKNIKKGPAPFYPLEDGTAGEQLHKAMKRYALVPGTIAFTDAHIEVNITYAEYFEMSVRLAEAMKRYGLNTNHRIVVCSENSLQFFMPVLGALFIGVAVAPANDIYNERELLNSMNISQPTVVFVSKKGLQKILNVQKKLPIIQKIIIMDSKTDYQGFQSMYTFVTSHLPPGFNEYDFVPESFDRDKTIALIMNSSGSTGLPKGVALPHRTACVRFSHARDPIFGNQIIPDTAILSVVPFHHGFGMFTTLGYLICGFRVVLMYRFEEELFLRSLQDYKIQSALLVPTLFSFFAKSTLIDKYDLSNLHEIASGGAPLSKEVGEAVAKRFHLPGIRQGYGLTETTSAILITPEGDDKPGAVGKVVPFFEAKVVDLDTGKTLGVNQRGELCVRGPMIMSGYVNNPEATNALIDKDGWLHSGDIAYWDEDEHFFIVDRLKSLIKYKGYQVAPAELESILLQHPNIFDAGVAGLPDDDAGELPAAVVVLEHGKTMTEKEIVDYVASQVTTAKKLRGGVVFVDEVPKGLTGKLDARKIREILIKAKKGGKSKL
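Biochemical qHTS of compounds, final roughly 60 µM downward over six points, against 10 nM purified firefly luciferase using Km concentrations of substrates (10 uM D-luciferin, 10 uM ATP) in Tris acetate pH 7.5 buffer; luminescence output.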
ELG1 genotox: qHTS screen for small molecules that induce genotoxicity in human embryonic kidney (HEK293T) cells expressing luciferase-tagged ELG1 | 1.3% of 330,000 active | HEK293T ELG1-luciferase reporter, luminescence, 16 h | AID 504466, 2011 | Potency, µM (series often up to 46 µM), inactives show at the top dose activity change, positive = activation, hits mostly activators; further: % of control where 0% means no effect; nearly all actives have a fitted effect of over 60% in size
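Genotoxicity was scored as increased ELG1-luciferase reporter signal, measured by ONE-Glo luminescence (30 min, room temperature). Compound or vehicle exposure of the HEK293T reporter cells lasted 16 hr at 37°C.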
SMN2 splice enh: qHTS Assay for Enhancers of SMN2 Splice Variant Expression; HEK293 SMN2-luciferase splicing reporter, luminescence, 30-36 h; Potency, µM (top dose mostly 46.1 µM), for the others: at the top dose activity change, positive = activation, most hits filed as activators; 2.8% of 210,000 active; AID 1458, 2008; further: % of control where 0% means no effect; nearly all actives have a fitted effect of over 55% in size
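HEK293 cells carry an SMN2 minigene-luciferase reporter in which exon 7 inclusion puts luciferase in frame. Cells were seeded at 2000 cells/well, attached for 10-12 hours, then exposed to compounds for 30-36 hours at 37C before ONE-Glo luminescence.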
Rab9 promoter act: qHTS Assay for Rab9 Promoter Activators. Huh7 Rab9 promoter-luciferase reporter, luminescence, 24 h. Potency, µM (highest dose often 9.22 µM), inactives show at the highest dose activation, negative = inhibition, usual class: activators. 2.8% of 320,000 active; further: % of control where 0% means no effect; nearly all actives have a fitted effect of over 60% in size
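Huh7 cells stably carrying Rab9 promoter–luciferase reporter, plated 1500 cells/well, compound added after 2 h and incubated 24 h at 37 °C; luciferase luminescence then read after 10 min with detection reagent.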
An asterisk follows results filed as active; u = inconclusive; x = no result shown; [ ] = remark or other dose. The call rests on the fitted dose curve; in most records, active means well fitted curve in the direction sought with a large enough effect; inconclusive means small, poorly fitted or top-dose-only effect, or another doubt; inactive means no such curve, though single readings can be large; an effect the other way counts as inactive or inconclusive. Potency means the concentration at half of the fitted maximal effect.

SMILES	NPC1 prom act	FLuc counter	ELG1 genotox	SMN2 splice enh	Rab9 promoter act
CCc1c(C)nc(N2CCN(c3ccccc3F)CC2)[nH]c1=O	-3%	2%	1%	x	-4%
S=c1[nH]c(-c2ccccc2)cn1/N=C/c1cccc2ccccc12	0%	u	-2%	-2%	1%
OC1(c2ccc(Cl)cc2)CCN(Cc2nc(-c3cnccn3)no2)CC1	-3%	2%	-3%	x	12%
O=C(Cc1ccccc1[N+](=O)[O-])Nc1nccs1	0%	-12%	-3%	x	4%
O=C1OC(c2ccc3c(c2)OCO3)N(C(=O)c2ccc(Cl)c(Cl)c2)c2ccccc21 (stereo not drawn)	u	-1%	u	13µM*	3.2µM*
O=C(Nc1nc2ccccc2[nH]1)c1ccccc1OC(F)F	0.79µM*	0.95µM*	u	x	0.5µM*
CCCc1ccc(C(=O)NC(=O)c2ccccc2O)cc1	u	0.6µM*	6%	x	u
O=C(NCC1CCCO1)c1cc(-c2ccccc2)nc2ccc(Br)cc12 (stereo not drawn)	1%	2.4µM*	-2%	x	7%
Cc1ccccc1Nc1cc(C(=O)NCc2cccs2)c2ccccc2n1	x	u	x	1%	x
Cc1cc(C(=O)COC(=O)C2COc3ccccc3O2)c(C)n1CC1CCCO1 (stereo not drawn)	1%	4.8µM*	-1%	-4%	-8%
Cc1ccccc1CN1C2=NCCN2C(=O)C2=C1CCN(Cc1ccccc1)C2	x	x	x	-35%[9.22 µM]	x
Cc1cc2nc(N3CCN(C(=O)c4ccco4)CC3)sc2cc1C	2.5µM*	6µM*	19%	x	0.79µM*
COc1ccc(/C=C2/C(=O)N(c3ccccc3)N=C2C)cc1OC	-4%	6µM*	11%	x	-2%
O=C(Nc1ccc(/C=C/c2nc3ccccc3o2)cc1)c1c(F)cccc1F	3.2µM*	2.1µM*	1.5µM*	8.9µM*	2µM*
Cc1cccc(NC(=O)NCc2cccnc2)c1C	1%	2%	4%	x	3%
Cc1cccc(C(=O)NCCc2csc(C)n2)c1	-1%	3%	41%	1.6µM*	5%
Cc1cccc(C(=O)NCc2nnc(SCC(=O)Nc3ccccc3F)n2-c2ccccc2)c1	x	-1%	x	-21%	x
COc1ccc(Nc2nccc3c2nnn3C)cc1	1.3µM*	11µM*	5.8µM*	u	2.2µM*
Cc1ccc(/C=N/NC(=O)c2ccccn2)o1	u	24µM*	u	u	u
CC(C)c1nnc(NC(=O)CS(=O)(=O)c2ccccc2)s1	0%	0%	7%	x	-1%
Cc1cc(C)c(C#N)c(SCc2nnc(-c3ccccc3)o2)n1	-2%	3µM*	u	-39%[1.84 µM]	-5%
Cc1nc(Nc2nc3ccccc3o2)nc(C)c1C	1µM*	8.5µM*	u	5.6µM*	u
COc1cccc(C(O)c2nccn2Cc2ccccc2)c1OC (stereo not drawn)	2%	-2%	-1%	x	0%
O=C(O)c1cnn(-c2nc(-c3cccc([N+](=O)[O-])c3)cs2)c1C(F)(F)F	-4%	-20%	4%	x	-3%[1.84 µM]
O=C(Nc1nc(-c2ccc(F)c(F)c2)cs1)c1ccc(OCC2CCCO2)cc1 (stereo not drawn)	-28%	-26%	-2%	x	-34%
SMILES	NPC1 prom act	FLuc counter	ELG1 genotox	SMN2 splice enh	Rab9 promoter act
O=C(CCN1C(=O)C2CCCCC2C1=O)Nc1cc(F)ccc1F (stereo not drawn)	-3%	1%	1%	x	-3%
CNC(=O)c1sc2nc(-c3ccc(OC)cc3)cn2c1C	1.6µM*	3.4µM*	2.1µM*	x	0.89µM*
O=C(Nc1ccc(O)cc1)c1c(O)c2c([nH]c1=O)CCCC2	1.3µM*	6µM*	u	11µM*	0.56µM*
Cc1ccc(SCC(=O)Nc2cccc(NC(=O)c3ccco3)c2)cc1	-1%	19µM*	-3%	-15%	4%
CCc1ccc(C(=O)Cn2ccsc2=N)cc1	1.6µM*	1.3µM*	u	x	0.71µM*
O=C(CCNS(=O)(=O)c1ccc(Br)cc1)NCCCSc1ccccc1	1%	2%	-3%	x	-4%
Cc1ccc(-n2cc(CNC(C)c3cnn(C)c3C)c(-c3ccc(F)cc3)n2)cc1 (stereo not drawn)	-4%	15µM*	-7%	x	-1%
O=C(COC(=O)c1ncc(Cl)c(Cl)c1Cl)c1ccc(Cl)s1	10%	12µM*	1%	17%	4%
